LmPK inh: LmPK (Leishmania mexicana) enzyme inhibition | purified LmPK, Kinase-Glo ATP luminescence, 1 h | Q27686 | hit rate 0.37% among 290,000 | Potency, µM (series often up to 57.5 µM), inactives show at the top dose activity change, negative = inhibition, usual class: inhibitors | AID 1721; also: potency is read from the fitted curve at half-maximal effect; % is scaled to controls: 0 for no effect and ±100 for the full control effect
Target sequence (Q27686 whole entry, looked up): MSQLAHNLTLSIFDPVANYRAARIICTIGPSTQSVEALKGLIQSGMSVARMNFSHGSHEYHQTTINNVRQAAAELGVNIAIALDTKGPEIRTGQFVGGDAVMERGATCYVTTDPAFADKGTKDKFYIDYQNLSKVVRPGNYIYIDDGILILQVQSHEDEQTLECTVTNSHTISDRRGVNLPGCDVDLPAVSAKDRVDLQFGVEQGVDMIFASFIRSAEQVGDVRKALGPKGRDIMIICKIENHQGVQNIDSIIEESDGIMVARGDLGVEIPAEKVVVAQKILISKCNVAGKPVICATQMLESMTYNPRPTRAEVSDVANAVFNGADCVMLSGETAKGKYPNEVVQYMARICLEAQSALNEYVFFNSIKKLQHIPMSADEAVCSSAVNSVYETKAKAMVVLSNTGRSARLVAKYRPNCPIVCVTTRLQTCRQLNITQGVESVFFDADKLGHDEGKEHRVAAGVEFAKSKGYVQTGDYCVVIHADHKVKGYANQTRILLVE
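Pyruvate kinase activity monitored as ATP production (luciferase luminescence). Conditions: 0.1 nM enzyme, 0.5 mM PEP, 0.1 mM ADP, 1 h, RT; normalized against uninhibited and no-enzyme wells.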
Shiga inhibitor: Shiga toxin inhibition; hit rate 9.2% among 290,000; Vero cells, Shiga toxin protein synthesis inhibition reporter; inhibition, % at 38.7 µM; in the data active = inhibition mostly above about 28%, no sharp cut-off; inactive = mostly below about 43%; also: 0% is about no effect
FBPA Giardia inh: inhibitors of Giardia lamblia fructose-1,6-bisphosphate aldolase. A8B2U2. purified Giardia FBPA. Potency, µM (series often up to 59.6 µM), without a hit: at the top dose activity, negative = inhibition, most hits filed as inhibitors. hit rate 0.71% among 290,000. AID 2451; also: potency is read from the fitted curve at half-maximal effect; % is scaled to controls: 0 for no effect and ±100 for the full control effect; nearly all actives have a fitted effect of over 55% in size
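40 nM FBPA preincubated 10 min at RT with compound (up to 57.5 uM final), then substrate plus GAPDH/TPI/NAD/arsenate coupling and diaphorase/resazurin added. Fluorescence read after 20 min at RT, 525/598 nm.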
TbPYK inhibitor: T. brucei pyruvate kinase inhibition; Q57TT1; TbPYK enzyme, Kinase-Glo Plus ATP luminescence, 45 min; Potency, µM (series often up to 76.8 µM), inactives show top-dose activity, negative = inhibition, most hits filed as inhibitors; hit rate 0.12% among 410,000; AID 624173; also: potency is read from the fitted curve at half-maximal effect; % is scaled to controls: 0 for no effect and ±100 for the full control effect; nearly all actives have a fitted effect of over 50% in size
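T. brucei PYK with substrate was exposed to pin-transferred compounds across a concentration series, then started with 130 uM ADP (final). After 45 min at room temperature, Kinase-Glo Plus luminescence was read, normalized and curve-fitted.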
RE007 growth inh: less growth of the S. pombe RE007 Vpr strain; S. pombe RE007 Vpr strain, BacTiter-Glo ATP luminescence, 24 h; Potency, µM (titrated, usually from 92.2 µM), inactives show at the top dose activity change, negative = less growth, most hits filed as inhibitors; hit rate 0.21% among 360,000; active = well fitted falling curve with a large enough effect; inconclusive = small, poorly fitted or top-dose-only effect; inactive = no such curve, though single readings can be large or run the other way; also: potency is read from the fitted curve at half-maximal effect; % is scaled to controls: 0 for no effect and ±100 for the full control effect; nearly all actives have a fitted effect of over 50% in size
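Fission yeast strain RE007, carrying one chromosomally integrated HIV-1 vpr copy, was seeded at OD 0.01 in PMG+AL medium with 23 nL pinned compound. After 24 h at 30 °C and 99% humidity, viability was read by BacTiter-Glo luminescence.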
CHX counter: counter-screen hit for Shiga toxin inhibitors, cycloheximide | cell reporter, cycloheximide protein synthesis inhibition counterscreen | max response, % | hit rate 12% among 300,000 | AID 2314; in the data active = max response mostly above about 13%, no sharp cut-off; inactive = mostly below about 14%; also: read at 38.3 µM for the half of the compounds with a filed dose; 0% is about no effect
Numbers without * were called inactive; ? = inconclusive; nt = no result given. This excerpt belongs to a sample that is enriched for hits. Unless noted, calls follow the shape of the dose curve; as a rule, active = well fitted curve in the direction sought with a large enough effect; inconclusive = small, poorly fitted or top-dose-only effect, or another doubt; inactive = no such curve, though single readings can be large; an effect the other way counts as inactive or inconclusive.

SMILES | LmPK inh | Shiga inhibitor | FBPA Giardia inh | TbPYK inhibitor | RE007 growth inh | CHX counter
CCCCC(=O)N1CCCC(c2nc(-c3cccc(OC)c3)no2)C1 (configuration not stated) | -16.6% | 82.5* | 3.3% | -0.4% | 3.1% | 41.2*
O=[N+]([O-])c1ccc(Nc2ccccc2)cc1 | -5.4% | 25.8 | -13.6% | -0.7% | -21.4% | 15.8*
O=C(O)CC1CCCc2ccccc2C1O (configuration not stated) | nt | nt | 1.8% | nt | nt | nt
CCc1sc(C(=O)Nc2ncccc2O)cc1C | -12.4% | 45.6* | nt | -4.5% | -29.6% | 36.4*
CCOC(=O)c1sc(Nc2ccccc2Cl)nc1C | -4.6% | 87.6* | 5.2% | 5.6% | -14.8% | 41.7*
Cc1ccccc1Oc1ncnc(N)c1[N+](=O)[O-] | 12.1% | -6.7 | 2.4% | 3.2% | 2.8% | 2.9
COc1ccc(C(=O)Nc2ccc(C(=O)N3CCCC3)cc2)cc1[N+](=O)[O-] | -3.8% | 12.4 | -4.7% | 6.8% | -1.1% | -0.4
CCn1cc(C(=O)Nc2ccc3c(c2)OCCO3)c2cc(OC)c(OC)cc2c1=O | 11.7% | 28.9 | -20.1% | -6.9% | 6.6% | 11.6*
O=C(Nc1ccccc1)c1cc(-c2ccccc2Cl)no1 | -9.0% | 121.9* | -4.1% | -25.8% | ? | 47.1*
O=C(Nc1ccccn1)c1ccc(-c2ccccc2)cc1 | -5.2% | 7.4 | -20.8% | -8.9% | -26.5% | 0.2
O=C(NCCc1cccc(Cl)c1)c1cccs1 | -1.1% | 100.8* | -10.7% | -0.8% | -4.3% | 66.9*
O=C(Nc1ccccn1)c1sc2cc([N+](=O)[O-])ccc2c1Cl | -9.2% | 59.1* | 1.6% | ? | -16.5% | 20.9*
CCCCc1nc2cc(C(=O)N(C)C3CCOCC3)ccc2o1 | -6.3% | 115.8* | 15.8% | 9.2% | -9.2% | 67.6*
CCc1ccc(NC(=O)c2ccc3c(=O)n4nc(Nc5ccccc5C)sc4nc3c2)cc1 | nt | nt | nt | -0.5% | nt | nt
Cn1c(=O)c2c(-c3ccccc3)n3c(c2n(C)c1=O)C(c1cccc([N+](=O)[O-])c1)Nc1ccccc1-3 (configuration not stated) | nt | nt | nt | 0.5% | nt | nt
CCCCNC(=S)NNC(=O)c1cc(-c2ccncc2)nc2ccccc12 | 7.0% | 24.1 | nt | 17.4% | 9.2% | 19.0*
CC(CC(=O)Nc1ccc2c(c1)OCCO2)c1ccccc1 (configuration not stated) | 3.0% | 54.5* | -8.6% | -7.2% | 20.5% | 41.5*
CCn1cc(C(=O)N(C)c2ccc(OC)cc2OC)c2cc(OC)c(OC)cc2c1=O | 1.7% | 58.0* | 6.5% | 4.9% | -0.1% | 47.1*
CC(=O)Nc1cccc2c1Cc1ccccc1-2 | -2.6% | 63.5 | -5.0% | 1.7% | 3.7% | 41.3*
COc1cc2c(cc1OC)CN(C(=O)c1sccc1C)CC2 | -2.5% | 12.1 | 0.9% | -3.3% | 7.7% | -2.4
NS(=O)(=O)c1ccc(NC(=S)NC(=O)c2ccc(-c3ccccc3)cc2)cc1 | -6.0% | -8.8 | 11.8% | 0.2% | 3.3% | -3.7
CCOC(=O)Cn1c(=O)oc2cc(S(=O)(=O)N3CCC(C(=O)OCC)CC3)ccc21 | nt | nt | nt | -0.6% | nt | nt
CCOc1cccc(C(=O)NC(=S)Nc2cccc(C)c2)c1 | 4.6% | 65.5* | -2.7% | -1.8% | -26.9% | 8.9
CCC(=O)NC(=S)Nc1ccc2oc(-c3ccc(OC)cc3)nc2c1 | -0.6% | 24.2 | 8.3% | 0.1% | -0.4% | 15.4
O=c1cc(-c2ccccc2)[nH]n1-c1ccc([N+](=O)[O-])cc1 | -0.1% | 71.1* | 0.4% | 0.0% | -17.4% | 35.1*
SMILES | LmPK inh | Shiga inhibitor | FBPA Giardia inh | TbPYK inhibitor | RE007 growth inh | CHX counter
Cc1cccc(C(=O)Nc2cccc(C(=O)N/N=C/c3ccc4c(c3)OCO4)c2)c1 | -4.0% | 78.5* | 3.2% | -13.0% | 13.0% | 39.7*
O=C(Cn1nnc(-c2ccccc2F)n1)Nc1ccc2c(c1)OCCO2 | -9.0% | 79.1* | -8.2% | 0.3% | -25.1% | 32.2*
CCNC(=O)NC(=O)COC(=O)c1ccccc1SCC(=O)NC(=O)NCC | ? | 67.5 | 9.8% | ? | ? | 62.6*
O=C(Nc1cccc2ccccc12)c1ccc([N+](=O)[O-])o1 | 0.5% | 31.0* | -4.2% | 0.4% | ? | 31.0*
COc1ccc(C2CC(c3cccs3)=NN2S(C)(=O)=O)cc1 (configuration not stated) | 0.0% | 120.8* | 3.1% | 0.7% | 5.0% | 32.4*
CCN1CCN(c2oc(-c3ccc(COc4ccc(C)cc4)o3)nc2C#N)CC1 | nt | nt | nt | -3.6% | nt | nt
CC(C)(C)C(=O)OCOC(=O)C1N2C(=O)CC2S(=O)(=O)C1(C)C (configuration not stated) | nt | nt | nt | 1.6% | nt | nt
